# Test results published in PubChem BioAssay (NCATS).
# “And” between values parts separate entries of the source, which are not always exact repeats. Equal values may be shown once. Results filed as inconclusive are left out. Where a call stands in place of a potency, no number is given. The source holds several records for some structures; these can differ, active in one and inactive in another. Unmarked numbers belong to inactive results. The source made the active and inactive calls. The call rests on the fitted dose curve; in most records, active means well fitted curve in the direction sought with a large enough effect; inconclusive means small, poorly fitted or top-dose-only effect, or another doubt; inactive means no such curve, though single readings can be large; an effect the other way counts as inactive or inconclusive.
# Tests used:
# [1] = tested on: Hek293T; experiment: Primary qHTS to identify gynecologic anti-cancer compounds using libraries of approved drugs and bioactive compounds (AID 1345084); settings: Gynecologic cancer cell panel viability, ATPlite luminescence, 48 h, control line for the selectivity index; series mostly up to 57.5 µM; further: nearly all actives have a fitted effect of over 55% in size
# Method in brief: (§1)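 Luminescence from the ATPlite ATP-monitoring reagent indicates viable cell number; lower signal means cytotoxicity. Cells received compound 16 h after seeding and were exposed for 48 h across five concentrations.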
# [2] = tested on: JEG-3; experiment: as above; settings: Gynecologic cancer cell panel viability, ATPlite luminescence, 48 h; series mostly up to 57.5 µM
# Method in brief: as §1
# [3] = tested on: OV90; experiment: as above; settings: Gynecologic cancer cell panel viability, ATPlite luminescence, 48 h; series mostly up to 57.5 µM
# Method in brief: as §1
# [4] = tested on: PA-1; experiment: as above; settings: Gynecologic cancer cell panel viability, ATPlite luminescence, 48 h; series mostly up to 57.5 µM
# Method in brief: as §1
# [5] = tested on: SKOV3; experiment: as above; settings: Gynecologic cancer cell panel viability, ATPlite luminescence, 48 h; series mostly up to 57.5 µM
# Method in brief: as §1
# [6] = tested on: Tov-21-G; experiment: as above; settings: Gynecologic cancer cell panel viability, ATPlite luminescence, 48 h; series mostly up to 57.5 µM
# Method in brief: as §1
# [7] = tested on: Tov112D; experiment: as above; settings: Gynecologic cancer cell panel viability, ATPlite luminescence, 48 h; series mostly up to 57.5 µM
# Method in brief: as §1
# [8] = Drug repurposing screens with cells derived from glioblastoma tumor samples (AID 1345199); settings: GBM patient neurospheres viability, ATP luminescence, 48 h; further: nearly all actives have a fitted effect of over 40% in size; further: potency means the concentration at half of the fitted maximal effect
# Method in brief: (§2)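 Primary testing used CD133+ neurospheres from four GBM patients, seven concentrations, 48 h exposure and ATP-based viability; confirmation added three slower-growing patient lines.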
# [9] = tested on: astro; experiment: as above; settings: viability, ATP luminescence, 48 h; series mostly up to 45.9 µM
# Method in brief: as §2
# [10] = at 45.9 µM (top of the series), tumour line B
# [11] = at 45.9 µM (top of the series), tumour line D
# [12] = at 46.1 µM (top of the series), tumour line C
# [13] = at 46 µM (top of the series), tumour line A
# [14] = at 20 µM (top of the series), tumour line C
# [15] = at 21.2 µM (top of the series), tumour line B
# [16] = at 21.2 µM (top of the series), tumour line D
# [17] = at 21.3 µM (top of the series), tumour line A
Structure (SMILES),Potency [1],Potency [2],Potency [3],Potency [4],Potency [5],Potency [6],Potency [7],"activity, negative = cell killing [8, 10] [%]","activity, negative = cell killing [8, 11] [%]","activity, negative = cell killing [8, 12]",Potency ([8]; tumour line A),Potency [9],"activity, negative = cell killing [8, 13] [%]","activity, negative = cell killing [8, 14] [%]","activity, negative = cell killing [8, 15] [%]","activity, negative = cell killing [8, 16] [%]","activity, negative = cell killing [8, 17] [%]",Potency ([8]; tumour line B),Potency ([8]; tumour line D)
COc1ccc2c(c1)c1c3n2CCN(C)C3=NCC1,inactive,inactive,inactive,inactive,inactive,inactive,inactive,-1.83,-7.29,-23.1%,12.6 µM (active),inactive,–,–,–,–,–,–,–
CC(C)[C@@H]1CC[C@@H](C)CC1=O,inactive,inactive,inactive,inactive,inactive,inactive,inactive,-6.28,-8.45,-8.42%,–,inactive,-24.9,–,–,–,–,–,–
NCCNC(=O)c1ccc(Cl)cn1,inactive,inactive,inactive,inactive,inactive,inactive,inactive,-0.687,-7.85,-12.2%,–,inactive,-29.4,–,–,–,–,–,–
COc1ccc(-c2cc(C(F)F)nn2-c2ccc(S(N)(=O)=O)cc2)cc1F,inactive,inactive,inactive,inactive,inactive,inactive,inactive,-10.4,-9.89,2.98%,–,inactive,-29.7,–,–,–,–,–,–
CC(C)Cc1ccc(CC(=O)O)cc1,inactive,inactive,inactive,inactive,inactive,inactive,inactive,-12.1,-2.06,9.2%,–,inactive,-12.4,–,–,–,–,–,–
CCCCCCCCCCCCCC(=O)OC(C)C,inactive,inactive,inactive,inactive,inactive,inactive,inactive,8.22,-15.3,3.73%,–,inactive,-17.4,–,–,–,–,–,–
CC(=O)OCC1=C(C(=O)O)N2C(=O)[C@@H](NC(=O)CSc3ccncc3)[C@H]2SC1,inactive,inactive,inactive,inactive,inactive,inactive,inactive,-6.44,-23.6,-18.9%,–,inactive,-34.9,–,–,–,–,–,–
CCC(Cc1c(I)cc(I)c(N)c1I)C(=O)O (stereo unspecified),inactive,inactive,inactive,inactive,inactive,inactive,inactive,–,–,–,–,–,–,4.71,4.87,3.32,-20,–,–
CCCc1ncc(C[n+]2ccccc2C)c(N)n1,inactive,inactive,inactive,inactive,inactive,inactive,inactive,–,–,–,–,inactive,–,11.7,-1.46,-1.64,-22.4,–,–
CCOc1ccccc1C(N)=O,inactive,inactive,inactive,inactive,inactive,inactive,inactive,-5.35,-0.0314,-1.96%,–,inactive,-26.8,–,–,–,–,–,–
Cc1ncc(CO)c(C=O)c1O,inactive,inactive,inactive,inactive,inactive,inactive,inactive,6.81,-6.02,7.46%,–,inactive,-26.4,–,–,–,–,–,–
CCO[C@@H]1O[C@H](C(COCc2ccccc2)OCc2ccccc2)[C@H](OCc2ccccc2)[C@H]1O (stereo partly specified),inactive,inactive,inactive,inactive,inactive,inactive,inactive,–,–,–,14.1 µM (active),inactive,–,-1.34,-8.94,-23.7,–,–,–
NCCNc1cccc2ccccc12,inactive,inactive,inactive,inactive,inactive,inactive,inactive,-17.3,-24.3,-28%,20 µM (active),inactive,–,–,–,–,–,–,–
OC[C@H]1O[C@@H]2O[C@H]3[C@H](O)[C@@H](O)[C@@H](O[C@H]4[C@H](O)[C@@H](O)[C@@H](O[C@H]5[C@H](O)[C@@H](O)[C@@H](O[C@H]6[C@H](O)[C@@H](O)[C@@H](O[C@H]7[C@H](O)[C@@H](O)[C@@H](O[C@H]8[C@H](O)[C@@H](O)[C@@H](O[C@H]1[C@H](O)[C@H]2O)O[C@@H]8CO)O[C@@H]7CO)O[C@@H]6CO)O[C@@H]5CO)O[C@@H]4CO)O[C@@H]3CO,inactive,inactive,inactive,inactive,inactive,inactive,inactive,-11.6,5.3,-14.8%,–,inactive,-16.2,–,–,–,–,–,–
COC(=O)C(c1ccccc1Cl)N1CCc2sccc2C1 (stereo unspecified),inactive,inactive,inactive,inactive,inactive,inactive,inactive,-13.2,-12.6,2.17%,28.2 µM (active),inactive,–,–,–,–,–,–,–
CCOCCn1c(N2CCCN(C)CC2)nc2ccccc21,inactive,inactive,inactive,inactive,inactive,inactive,inactive,-14.8,-9.28,-16%,17.8 µM (active),inactive,–,–,–,–,–,–,–

Structure (SMILES),Potency [1],Potency [2],Potency [3],Potency [4],Potency [5],Potency [6],Potency [7],"activity, negative = cell killing [8, 10] [%]","activity, negative = cell killing [8, 11] [%]","activity, negative = cell killing [8, 12]",Potency ([8]; tumour line A),Potency [9],"activity, negative = cell killing [8, 13] [%]","activity, negative = cell killing [8, 14] [%]","activity, negative = cell killing [8, 15] [%]","activity, negative = cell killing [8, 16] [%]","activity, negative = cell killing [8, 17] [%]",Potency ([8]; tumour line B),Potency ([8]; tumour line D)
COc1cc(C(=O)NCc2ccc(OCCN(C)C)cc2)cc(OC)c1OC,inactive,inactive,inactive,inactive,inactive,inactive,inactive,–,–,–,–,inactive,–,-15.6,-6.09,-9.89,-23.1,–,–
NS(=O)(=O)c1cc2c(cc1Cl)NC(CC1CCCC1)NS2(=O)=O (stereo unspecified),inactive,inactive,inactive,inactive,inactive,inactive,inactive,–,–,–,–,inactive,–,-10.8,-9.27,-11,-13.5,–,–
CN(Cc1ccc(C(C)(C)C)cc1)Cc1cccc2ccccc12,inactive,inactive,inactive,inactive,inactive,inactive,inactive,-23.3,–,-13.6% and -21.7%,22.4 µM (active),inactive,–,–,–,–,–,12.6 µM (active),22.4 µM (active)
NCc1ccccc1Sc1ccccc1CO,inactive,inactive,inactive,inactive,inactive,inactive,inactive,-12.4,-24,-18%,35.5 µM (active),inactive,–,–,–,–,–,–,–
CC(=O)Nc1ccc(CC(=O)O)cc1,inactive,inactive,inactive,inactive,inactive,inactive,inactive,0.59,-5.02,3.56%,–,inactive,-20.1,–,–,–,–,–,–
CCN1CCCC(OC(=O)C(c2ccccc2)c2ccccc2)C1 (stereo unspecified),inactive,inactive,inactive,inactive,inactive,inactive,inactive,–,–,–,8.91 µM (active),inactive,–,-5.6,-12.3,-10.7,–,–,–
Cc1c(-c2ccccc2)oc2c(C(=O)OCCN3CCCCC3)cccc2c1=O,inactive,inactive,inactive,inactive,inactive,inactive,inactive,–,–,–,–,inactive,–,10.4,-10.2,-18.3,-8.03,–,–
O=C(O)CCNC(=O)c1ccccc1,inactive,inactive,inactive,inactive,inactive,inactive,inactive,-3.69,-10.8,-11.5%,–,–,-25.4,–,–,–,–,–,–
Cc1cc(NS(=O)(=O)c2ccc(N)cc2)nc(C)n1,inactive,inactive,inactive,inactive,inactive,inactive,inactive,-14.8,-16.4,-10.5%,–,inactive,-27.1,–,–,–,–,–,–
OCCOCCN1CCN(C2=Nc3ccccc3Sc3ccccc32)CC1,inactive,inactive,inactive,inactive,inactive,inactive,inactive,-22.8,-20.3,1.64%,11.2 µM (active),inactive,–,–,–,–,–,–,–
CC(=O)NO,inactive,inactive,inactive,inactive,inactive,inactive,inactive,-7.52,-5.2,11.5%,–,inactive,-11.7,–,–,–,–,–,–
O=C(O)P(=O)(O)O,inactive,inactive,inactive,inactive,inactive,inactive,inactive,-0.165,-25,21.2%,–,inactive,-23.7,–,–,–,–,–,–
CC(=O)Nc1ccc(OCC(O)CNC(C)C)cc1 (stereo unspecified),inactive,inactive,inactive,inactive,inactive,inactive,inactive,-1.74,-7.95,-12.1%,–,inactive,-46.4,–,–,–,–,–,–
CC1CCc2c(N3CCC(O)CC3)c(F)cc3c(=O)c(C(=O)O)cn1c23 (stereo unspecified),inactive,inactive,inactive,inactive,inactive,inactive,inactive,9.87,-25.4,-16%,–,inactive,-14.1,–,–,–,–,–,–
COc1cc(C(=S)N2CCOCC2)ccc1O,inactive,inactive,inactive,inactive,inactive,inactive,inactive,-7.92,6.32,-22.1%,–,inactive,-27.5,–,–,–,–,–,–
